Results reported in PubChem BioAssay (NCI).
The panel holds about 83,000 compounds, 20% with a hit somewhere; the sample as a whole holds those more often.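 The endpoint reported here, percent growth, reads 100 for growth as untreated, 0 for no net growth and -100 for all cells dead.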 Activity calls are given as the source filed them. How the source made its calls: active means growth percent below 10; inactive means the rest.

Tested on: HL-60(TB) leukemia
Experiment: NCI-60 one-dose screen, 48 h (100 = growth as untreated, 0 = no growth, -100 = all killed)
Conditions: 10 µM unless noted

Row | Structure (SMILES) | growth
1 | ClCc1c(Cl)c(Cl)c(Cl)c(CCl)c1Cl | 80.4% (inactive)
2 | CCCCCCCCn1ccc2cc(NC(=O)Cn3cc(CN4CCC(C)CC4)nn3)ccc21 | -22.4% (active)
3 | N=C(N)SCc1cccc2c(CSC(=N)N)cccc12 | 93.4% (inactive)
4 | Cc1cc(Nc2cc(N3CCN(C)CC3)nc(/C=C/c3ccccc3)n2)n[nH]1 | -29.7% (active)
5 | O=[N+]([O-])c1c(F)cccc1Nc1cccc(F)c1 | 100% (inactive)
6 | Cc1ccc2c(n1)C(=O)c1[nH]c3ccccc3c1C2=O | 67.8% (inactive)
7 | COc1ccc(-c2csc(-c3cc(Cl)cc(Cl)c3Cl)n2)cc1 | 93.6% (inactive)
8 | NC(=O)c1ccccc1OCC(O)CO (stereo not given) | 108% (inactive)
9 | COc1cc2cc(Oc3ccc(NC(=O)c4cc(C(F)(F)F)cc(C(F)(F)F)c4)cc3)c(C)nc2cc1OC | 50.4% (inactive)
10 | CCCN1CCN(c2ccc3nc(-c4ccc5nc(-c6cc(OC)ccc6OC)[nH]c5c4)[nH]c3c2)CC1 | 106% (inactive)
11 | c1cnc2[nH]cc(-c3csc(-c4cn(CCCN5CCCCC5)c5ccccc45)n3)c2c1 | -2.66% (active)
12 | Cc1ccc2oc(=O)cc(C3c4ccc([nH]4)C(c4cc(=O)oc5ccc(C)cc45)c4ccc([nH]4)C(c4cc(=O)oc5ccc(C)cc45)c4ccc([nH]4)C(c4cc(=O)oc5ccc(C)cc45)c4ccc3[nH]4)c2c1 (stereo not given) | -24% (active)
13 | COc1ccc(NC(=O)c2ccc3c(c2)nc(-c2cc4ccccc4[nH]c2=O)n3-c2cc(C(C)(C)C)[nH]n2)cc1 | 96.8% (inactive)
14 | N#Cc1cnc2cc(OC[C@@H](O)CO)c(NC(=O)C3CCCC3)cc2c1Nc1ccc(OCc2cccc(F)c2)c(Cl)c1 | -28.8% (active)
15 | C#CCOCC1CN(C)C(=O)O1 (stereo not given) | 89.4% (inactive)
16 | CN1CCN(CCCOc2cccc3nc(Nc4cc(Cl)cc(Cl)c4)ccc23)CC1 | 56.4% (inactive)
17 | Cc1ccc(C(=O)c2ccc(CC(=O)N/N=C/c3ccccc3O)n2C)cc1 | 87% (inactive)
18 | O=S1(=O)N(Cc2ccccc2)[C@@H](Cc2ccccc2)[C@H](O)[C@H](O)[C@H](Cc2ccccc2)N1Cc1ccccc1 | -4.17% (active)
19 | COc1ccc(-c2nc3cc(C(=O)Nc4cc(OC)c(OC)c(OC)c4)ccc3n2C2CCCCC2)cc1 | 85.9% (inactive)
20 | Cc1cc(C)c(O)c(C(=O)CC(Br)C(=O)O)c1 (stereo not given) | 79.8% (inactive)

Row | Structure (SMILES) | growth
21 | O=[N+]([O-])c1ccc(S(=O)(=O)N2CCN(c3ccnc4cc(Cl)ccc34)CC2)c([N+](=O)[O-])c1 | 75.7% (inactive)
22 | C/C=C/C(N)=O | 107% (inactive)
23 | Nc1ccc2[nH]c(-c3ccccc3)cc(=O)c2c1 | 88.2% (inactive)
24 | FC(F)(F)c1ccc2nc(-c3nc(-c4ccccc4)n4ccccc34)[nH]c2c1 | 108% (inactive)
25 | COc1ccc(/C=C2\Oc3cc(OCCCN4CCCC4)ccc3C2=O)c(OC)c1 | 96.2% (inactive)
26 | C#Cc1cccc(Nc2ncnc3cc4c(cc23)OCCOCCOCCO4)c1 | 88.1% (inactive)
27 | CCCCCCNC(=O)Oc1ccc(/C(=C(\C)c2ccccc2)c2ccc(OCCCN(C)C)cc2)cc1 | 78% (inactive)
28 | CC(C)NCC(O)COc1ccc(CCOCC2CC2)cc1 (stereo not given) | 92.8% (inactive)
29 | Cc1nc2ccccc2c(C(=O)O)c1O | 186% (inactive)
30 | COc1cc(NS(C)(=O)=O)ccc1Nc1c2ccc([N+](=O)[O-])cc2nc2c(C)cccc12 | -26.6% (active)
31 | CCN=C1C=CC(=C(c2ccc(N(CC)CC)cc2)c2ccc(N(CC)CC)cc2)c2ccccc21 | -31.1% (active)
32 | C/C=C/c1cc2c(c(=O)o1)C(=O)[C@@H](O)[C@H](C)O2 | -22% (active)
33 | CC(=O)Nc1ccc(Cl)cc1Cl | 109% (inactive)
34 | O=C(NCCN1CCCC1)n1cc(-c2ccncc2)c(-c2cc(O)cc(Cl)c2)n1 | 95% (inactive)
35 | Cc1c(C(=O)OCCO)cc(-c2ccc(Cl)cc2)n1-c1ccc(Cl)cc1Cl | 59.7% (inactive)
36 | O=C(/C=C/c1ccc[nH]1)c1ccc(-n2ccc(C(F)(F)F)n2)c(F)c1 | -11.3% (active)
37 | O=[N+]([O-])c1cccc(C(c2ccccc2)c2ccccc2)c1 | 88.9% (inactive)
38 | COC(=O)[C@@H]1CCCN1C(=O)[C@@H]1CCCN1C(=O)[C@@H](Cc1c[nH]c2ccccc12)NC(=S)Nc1cc(C(F)(F)F)cc(C(F)(F)F)c1 | 11.1% (inactive)
39 | COC(=O)c1ccc2c(c1)n(Cc1ccc3ccccc3c1)c[n+]2Cc1ccc2ccccc2c1 | -18.8% (active)
40 | c1ccc(CCn2cccc2)nc1 | 1.63% (active)
